{
  "source": "the supplement of paper PMC11732987",
  "about": "“Enantioselective OTUD7B fragment discovery through chemoproteomics screening and high-throughput optimisation” (Communications Chemistry, 2025)",
  "experiment_in_all_cases": "log2 ratio of Biotin-Ahx-Ub-VS probe labelling (fragment/DMSO); higher = less target engagement (more negative = stronger competition), active = hit call of the paper (q ≤ 0.05, log2 ratio ≤ -1)",
  "details_in_all_cases": "compound concentration: 200 uM; treatment time: 3 h",
  "key": {"USP9X": {"target": "USP9X (UniProt Q93008)", "sequence (Q93008 whole entry, the tested form may be a part)": "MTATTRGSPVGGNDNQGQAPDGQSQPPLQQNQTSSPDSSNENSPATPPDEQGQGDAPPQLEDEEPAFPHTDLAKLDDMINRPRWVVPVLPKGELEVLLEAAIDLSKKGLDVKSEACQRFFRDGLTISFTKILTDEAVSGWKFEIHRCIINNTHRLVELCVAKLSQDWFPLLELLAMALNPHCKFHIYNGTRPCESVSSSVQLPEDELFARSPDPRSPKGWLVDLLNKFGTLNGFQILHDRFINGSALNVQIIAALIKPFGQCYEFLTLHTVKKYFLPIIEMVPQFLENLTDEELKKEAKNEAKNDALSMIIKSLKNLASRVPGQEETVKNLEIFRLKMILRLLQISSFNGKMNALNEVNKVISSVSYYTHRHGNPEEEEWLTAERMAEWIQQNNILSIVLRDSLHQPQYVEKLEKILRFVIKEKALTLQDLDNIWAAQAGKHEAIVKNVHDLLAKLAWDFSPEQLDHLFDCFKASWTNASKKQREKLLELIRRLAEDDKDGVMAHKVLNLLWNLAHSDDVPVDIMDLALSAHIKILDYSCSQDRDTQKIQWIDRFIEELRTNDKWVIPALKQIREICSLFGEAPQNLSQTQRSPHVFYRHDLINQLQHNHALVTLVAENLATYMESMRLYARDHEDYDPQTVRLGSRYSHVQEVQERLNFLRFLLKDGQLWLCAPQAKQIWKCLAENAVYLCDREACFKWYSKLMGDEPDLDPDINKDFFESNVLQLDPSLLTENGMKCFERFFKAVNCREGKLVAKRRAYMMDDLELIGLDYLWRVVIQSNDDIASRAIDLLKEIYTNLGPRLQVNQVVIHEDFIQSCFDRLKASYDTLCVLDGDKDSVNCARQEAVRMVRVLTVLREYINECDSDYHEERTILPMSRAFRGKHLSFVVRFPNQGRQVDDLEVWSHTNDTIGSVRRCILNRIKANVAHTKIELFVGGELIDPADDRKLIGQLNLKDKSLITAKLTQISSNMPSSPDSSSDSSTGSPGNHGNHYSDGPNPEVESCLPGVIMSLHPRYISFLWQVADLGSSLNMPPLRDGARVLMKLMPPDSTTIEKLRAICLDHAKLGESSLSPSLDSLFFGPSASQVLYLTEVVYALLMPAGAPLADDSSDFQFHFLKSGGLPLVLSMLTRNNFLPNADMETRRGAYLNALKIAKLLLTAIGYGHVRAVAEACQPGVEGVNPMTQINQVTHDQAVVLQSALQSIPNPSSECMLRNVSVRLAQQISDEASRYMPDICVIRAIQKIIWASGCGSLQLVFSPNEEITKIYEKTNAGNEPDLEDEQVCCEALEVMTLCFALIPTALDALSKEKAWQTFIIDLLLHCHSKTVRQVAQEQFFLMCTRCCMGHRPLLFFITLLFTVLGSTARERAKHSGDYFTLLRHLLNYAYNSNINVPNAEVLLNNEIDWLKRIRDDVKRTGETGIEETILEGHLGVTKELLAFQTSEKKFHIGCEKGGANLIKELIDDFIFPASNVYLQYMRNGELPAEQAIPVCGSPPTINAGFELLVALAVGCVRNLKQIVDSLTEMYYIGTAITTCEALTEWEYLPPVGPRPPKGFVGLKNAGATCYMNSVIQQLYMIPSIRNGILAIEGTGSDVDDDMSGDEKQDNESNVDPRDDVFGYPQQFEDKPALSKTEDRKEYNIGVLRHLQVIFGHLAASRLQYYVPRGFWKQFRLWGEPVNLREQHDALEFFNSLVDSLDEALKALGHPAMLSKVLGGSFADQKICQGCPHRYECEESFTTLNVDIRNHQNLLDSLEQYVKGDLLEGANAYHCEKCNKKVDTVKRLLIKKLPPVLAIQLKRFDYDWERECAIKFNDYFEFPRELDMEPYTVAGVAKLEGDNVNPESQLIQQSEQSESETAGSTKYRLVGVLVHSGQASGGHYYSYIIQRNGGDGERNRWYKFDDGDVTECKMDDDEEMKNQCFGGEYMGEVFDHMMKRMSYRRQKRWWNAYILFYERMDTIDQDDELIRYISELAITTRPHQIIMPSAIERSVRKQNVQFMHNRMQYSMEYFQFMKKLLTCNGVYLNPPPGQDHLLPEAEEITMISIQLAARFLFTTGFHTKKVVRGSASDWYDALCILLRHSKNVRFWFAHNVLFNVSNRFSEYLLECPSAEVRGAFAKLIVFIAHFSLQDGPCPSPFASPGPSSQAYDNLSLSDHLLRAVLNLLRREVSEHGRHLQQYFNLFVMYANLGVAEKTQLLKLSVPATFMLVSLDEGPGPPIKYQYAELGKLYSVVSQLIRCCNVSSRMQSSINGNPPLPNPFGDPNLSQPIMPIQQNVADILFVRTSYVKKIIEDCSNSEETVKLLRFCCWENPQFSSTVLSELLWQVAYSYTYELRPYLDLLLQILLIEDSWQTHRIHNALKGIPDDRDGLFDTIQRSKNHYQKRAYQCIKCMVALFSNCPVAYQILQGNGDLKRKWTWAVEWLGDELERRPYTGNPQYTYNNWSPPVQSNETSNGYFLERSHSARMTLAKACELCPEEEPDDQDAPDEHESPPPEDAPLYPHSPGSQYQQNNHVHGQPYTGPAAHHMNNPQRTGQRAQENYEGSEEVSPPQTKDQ", "procedure,_shortened": "(§1)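 HEK293T lysate (495 µg per sample, in Tris/CHAPS/IGEPAL buffer with protease inhibitors) was exposed in triplicate for 3 h to fragment at 200 µM or to vehicle, then to Biotin-Ahx-Ub-VS at 0.5 µM final for 1 h. Labelled DUBs were enriched on NeutrAvidin, digested with LysC and trypsin, and analysed by diaPASEF LC-MS/MS. Spectronaut label-free quantities were normalised to the global median, and values are average log2 ratios of fragment over vehicle from an unpaired t-test. Only proteins with ≥2 unique peptides were used.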"}, "UniProt O00487": {"target": "UniProt O00487", "procedure,_shortened": "as §1"}, "UniProt O00507": {"target": "UniProt O00507", "sequence (O00507 whole entry)": "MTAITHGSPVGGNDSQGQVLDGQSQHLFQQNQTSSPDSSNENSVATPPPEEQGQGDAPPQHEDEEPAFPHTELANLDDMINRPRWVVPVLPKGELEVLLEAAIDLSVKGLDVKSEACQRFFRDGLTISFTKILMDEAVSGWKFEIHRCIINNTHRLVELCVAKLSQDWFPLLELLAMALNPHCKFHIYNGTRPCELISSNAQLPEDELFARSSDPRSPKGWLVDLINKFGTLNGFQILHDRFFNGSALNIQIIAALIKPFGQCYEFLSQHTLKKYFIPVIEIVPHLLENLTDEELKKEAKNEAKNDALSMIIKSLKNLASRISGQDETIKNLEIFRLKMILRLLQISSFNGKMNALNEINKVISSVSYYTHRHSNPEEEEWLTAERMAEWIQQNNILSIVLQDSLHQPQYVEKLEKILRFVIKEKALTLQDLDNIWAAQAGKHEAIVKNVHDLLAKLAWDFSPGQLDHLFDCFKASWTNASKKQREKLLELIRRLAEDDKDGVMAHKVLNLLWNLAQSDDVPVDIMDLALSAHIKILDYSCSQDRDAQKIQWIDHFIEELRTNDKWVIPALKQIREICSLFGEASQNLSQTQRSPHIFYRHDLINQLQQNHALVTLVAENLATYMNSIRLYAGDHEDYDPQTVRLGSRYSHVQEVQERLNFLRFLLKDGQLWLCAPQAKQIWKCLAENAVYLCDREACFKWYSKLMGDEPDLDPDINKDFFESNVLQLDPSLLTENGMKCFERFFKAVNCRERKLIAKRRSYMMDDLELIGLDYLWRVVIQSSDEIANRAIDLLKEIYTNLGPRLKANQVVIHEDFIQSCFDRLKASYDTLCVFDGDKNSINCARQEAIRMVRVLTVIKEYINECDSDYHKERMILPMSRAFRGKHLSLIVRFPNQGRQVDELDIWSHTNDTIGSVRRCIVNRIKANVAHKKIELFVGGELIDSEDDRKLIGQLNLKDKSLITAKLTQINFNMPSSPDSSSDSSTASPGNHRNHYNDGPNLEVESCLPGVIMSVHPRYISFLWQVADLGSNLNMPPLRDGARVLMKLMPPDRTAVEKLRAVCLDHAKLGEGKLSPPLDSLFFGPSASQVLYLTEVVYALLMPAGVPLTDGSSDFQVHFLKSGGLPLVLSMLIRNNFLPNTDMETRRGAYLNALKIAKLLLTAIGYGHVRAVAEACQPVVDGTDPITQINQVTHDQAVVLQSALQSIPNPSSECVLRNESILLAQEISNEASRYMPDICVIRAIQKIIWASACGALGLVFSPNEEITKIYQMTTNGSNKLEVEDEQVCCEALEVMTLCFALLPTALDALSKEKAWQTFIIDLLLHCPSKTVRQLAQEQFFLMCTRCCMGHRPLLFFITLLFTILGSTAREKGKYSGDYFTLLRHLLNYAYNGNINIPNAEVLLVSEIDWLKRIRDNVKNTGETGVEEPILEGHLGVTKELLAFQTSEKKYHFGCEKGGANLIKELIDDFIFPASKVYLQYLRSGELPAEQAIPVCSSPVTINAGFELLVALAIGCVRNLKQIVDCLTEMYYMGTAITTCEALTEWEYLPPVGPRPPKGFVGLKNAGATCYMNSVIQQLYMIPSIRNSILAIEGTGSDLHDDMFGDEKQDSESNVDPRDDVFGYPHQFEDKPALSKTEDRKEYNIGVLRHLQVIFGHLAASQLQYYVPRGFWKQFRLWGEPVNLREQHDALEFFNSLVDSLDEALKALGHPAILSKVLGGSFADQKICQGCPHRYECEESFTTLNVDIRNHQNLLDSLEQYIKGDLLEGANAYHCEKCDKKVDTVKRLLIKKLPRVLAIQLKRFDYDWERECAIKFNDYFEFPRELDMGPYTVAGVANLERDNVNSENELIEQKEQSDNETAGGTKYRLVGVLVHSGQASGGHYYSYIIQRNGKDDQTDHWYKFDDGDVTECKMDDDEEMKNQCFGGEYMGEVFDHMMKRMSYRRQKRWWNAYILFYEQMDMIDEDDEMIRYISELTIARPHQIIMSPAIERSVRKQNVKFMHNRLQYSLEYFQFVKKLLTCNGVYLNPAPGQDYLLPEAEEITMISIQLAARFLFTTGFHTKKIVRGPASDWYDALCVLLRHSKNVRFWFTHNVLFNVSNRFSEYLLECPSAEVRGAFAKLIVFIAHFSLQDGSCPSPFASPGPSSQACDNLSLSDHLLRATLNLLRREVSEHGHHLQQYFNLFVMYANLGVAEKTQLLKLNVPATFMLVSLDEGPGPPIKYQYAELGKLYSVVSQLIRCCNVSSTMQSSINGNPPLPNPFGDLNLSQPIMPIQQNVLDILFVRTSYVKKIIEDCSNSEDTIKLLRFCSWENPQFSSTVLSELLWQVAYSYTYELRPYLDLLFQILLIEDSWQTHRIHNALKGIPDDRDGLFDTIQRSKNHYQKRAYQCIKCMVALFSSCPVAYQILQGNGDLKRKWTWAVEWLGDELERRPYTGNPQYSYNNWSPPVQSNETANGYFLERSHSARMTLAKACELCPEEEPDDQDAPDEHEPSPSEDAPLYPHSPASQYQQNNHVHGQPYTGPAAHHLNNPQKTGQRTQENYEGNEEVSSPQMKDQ", "procedure,_shortened": "as §1"}, "UniProt P51784": {"target": "UniProt P51784", "procedure,_shortened": "as §1"}, "UniProt Q5T2D3": {"target": "T1, UniProt Q5T2D3", "T1 sequence (whole entry)": "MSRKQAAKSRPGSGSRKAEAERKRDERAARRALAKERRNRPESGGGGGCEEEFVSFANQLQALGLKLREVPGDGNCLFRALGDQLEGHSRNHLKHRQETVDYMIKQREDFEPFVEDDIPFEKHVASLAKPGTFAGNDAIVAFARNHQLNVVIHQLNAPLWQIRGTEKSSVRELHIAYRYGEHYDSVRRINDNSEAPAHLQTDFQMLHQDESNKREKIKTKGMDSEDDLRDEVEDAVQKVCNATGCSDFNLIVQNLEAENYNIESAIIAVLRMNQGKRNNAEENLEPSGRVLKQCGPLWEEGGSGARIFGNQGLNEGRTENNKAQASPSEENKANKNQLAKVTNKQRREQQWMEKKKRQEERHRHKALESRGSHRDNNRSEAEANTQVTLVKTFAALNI", "procedure,_shortened": "as §1"}, "UniProt Q8TE49": {"target": "T2, UniProt Q8TE49", "T2 sequence (whole entry)": "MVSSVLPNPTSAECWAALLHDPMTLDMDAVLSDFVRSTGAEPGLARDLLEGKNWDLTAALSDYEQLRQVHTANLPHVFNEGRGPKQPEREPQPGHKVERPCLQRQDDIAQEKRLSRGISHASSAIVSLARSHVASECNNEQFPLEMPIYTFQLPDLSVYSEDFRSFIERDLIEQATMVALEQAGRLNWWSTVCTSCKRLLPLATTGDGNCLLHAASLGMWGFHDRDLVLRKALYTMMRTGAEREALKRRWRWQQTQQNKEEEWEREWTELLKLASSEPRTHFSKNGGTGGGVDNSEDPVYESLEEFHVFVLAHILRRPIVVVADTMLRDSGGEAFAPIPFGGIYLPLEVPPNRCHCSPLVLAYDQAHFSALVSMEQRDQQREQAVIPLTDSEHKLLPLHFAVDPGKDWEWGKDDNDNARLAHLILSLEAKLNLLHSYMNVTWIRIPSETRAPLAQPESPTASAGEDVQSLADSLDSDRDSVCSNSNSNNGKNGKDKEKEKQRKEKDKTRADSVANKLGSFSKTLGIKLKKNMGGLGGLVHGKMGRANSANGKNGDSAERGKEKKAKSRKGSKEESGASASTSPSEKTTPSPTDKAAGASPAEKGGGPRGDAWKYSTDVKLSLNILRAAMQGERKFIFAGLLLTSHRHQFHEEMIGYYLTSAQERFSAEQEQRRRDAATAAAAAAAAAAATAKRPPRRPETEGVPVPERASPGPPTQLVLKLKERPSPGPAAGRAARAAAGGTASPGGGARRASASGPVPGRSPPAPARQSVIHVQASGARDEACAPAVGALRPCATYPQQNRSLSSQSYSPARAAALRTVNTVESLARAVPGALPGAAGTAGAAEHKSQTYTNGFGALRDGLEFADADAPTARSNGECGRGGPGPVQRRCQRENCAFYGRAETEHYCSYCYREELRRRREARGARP", "procedure,_shortened": "as §1"}, "UniProt Q9P2H5": {"target": "T3, UniProt Q9P2H5", "T3 sequence (whole entry)": "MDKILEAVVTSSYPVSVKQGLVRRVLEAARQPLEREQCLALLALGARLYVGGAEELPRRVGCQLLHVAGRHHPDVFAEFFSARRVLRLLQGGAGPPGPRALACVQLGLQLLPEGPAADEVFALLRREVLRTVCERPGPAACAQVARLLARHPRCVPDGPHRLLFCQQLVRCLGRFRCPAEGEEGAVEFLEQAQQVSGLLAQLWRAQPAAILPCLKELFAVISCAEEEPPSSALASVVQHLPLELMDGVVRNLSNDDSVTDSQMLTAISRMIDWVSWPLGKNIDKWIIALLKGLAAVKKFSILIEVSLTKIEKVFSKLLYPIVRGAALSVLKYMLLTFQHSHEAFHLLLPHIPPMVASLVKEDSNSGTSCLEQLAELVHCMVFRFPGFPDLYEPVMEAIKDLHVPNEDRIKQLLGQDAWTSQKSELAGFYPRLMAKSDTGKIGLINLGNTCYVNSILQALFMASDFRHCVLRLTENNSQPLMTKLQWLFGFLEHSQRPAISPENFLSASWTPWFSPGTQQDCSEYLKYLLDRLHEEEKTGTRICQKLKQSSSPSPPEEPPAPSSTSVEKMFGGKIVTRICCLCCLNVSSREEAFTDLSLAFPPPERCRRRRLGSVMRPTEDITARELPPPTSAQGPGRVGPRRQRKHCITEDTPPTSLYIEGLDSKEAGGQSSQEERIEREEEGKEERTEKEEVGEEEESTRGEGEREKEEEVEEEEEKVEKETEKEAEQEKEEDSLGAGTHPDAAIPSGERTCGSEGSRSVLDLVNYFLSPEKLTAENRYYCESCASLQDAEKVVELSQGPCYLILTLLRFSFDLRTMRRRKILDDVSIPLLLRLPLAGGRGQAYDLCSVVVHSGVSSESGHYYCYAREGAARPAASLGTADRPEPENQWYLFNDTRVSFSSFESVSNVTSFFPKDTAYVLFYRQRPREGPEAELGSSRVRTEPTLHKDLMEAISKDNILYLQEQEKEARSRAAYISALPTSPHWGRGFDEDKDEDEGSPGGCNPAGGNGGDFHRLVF", "procedure,_shortened": "as §1"}, "UniProt Q9UGI0": {"target": "T4, UniProt Q9UGI0", "T4 sequence (whole entry)": "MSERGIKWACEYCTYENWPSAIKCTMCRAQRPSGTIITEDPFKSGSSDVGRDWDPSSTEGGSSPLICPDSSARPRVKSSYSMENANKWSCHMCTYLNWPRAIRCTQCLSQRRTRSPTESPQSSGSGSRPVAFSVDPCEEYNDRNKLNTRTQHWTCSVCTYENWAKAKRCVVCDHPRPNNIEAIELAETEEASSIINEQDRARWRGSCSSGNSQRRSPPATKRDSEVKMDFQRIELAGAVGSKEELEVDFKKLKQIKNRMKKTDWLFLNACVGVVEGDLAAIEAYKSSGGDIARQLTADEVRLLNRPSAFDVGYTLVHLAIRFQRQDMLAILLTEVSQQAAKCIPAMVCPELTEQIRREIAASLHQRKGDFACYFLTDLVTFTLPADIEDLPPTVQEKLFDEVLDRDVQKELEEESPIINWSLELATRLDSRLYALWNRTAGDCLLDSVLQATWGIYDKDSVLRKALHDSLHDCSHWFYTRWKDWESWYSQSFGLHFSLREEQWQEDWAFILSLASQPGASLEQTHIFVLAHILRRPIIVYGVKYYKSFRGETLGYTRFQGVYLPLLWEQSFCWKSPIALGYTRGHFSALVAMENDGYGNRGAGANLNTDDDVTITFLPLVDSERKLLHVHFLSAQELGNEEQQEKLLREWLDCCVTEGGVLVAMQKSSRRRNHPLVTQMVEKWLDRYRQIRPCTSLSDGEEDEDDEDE", "procedure,_shortened": "as §1"}, "YOD1": {"target": "T5, YOD1 (UniProt Q5VVQ6)", "T5 sequence (whole entry)": "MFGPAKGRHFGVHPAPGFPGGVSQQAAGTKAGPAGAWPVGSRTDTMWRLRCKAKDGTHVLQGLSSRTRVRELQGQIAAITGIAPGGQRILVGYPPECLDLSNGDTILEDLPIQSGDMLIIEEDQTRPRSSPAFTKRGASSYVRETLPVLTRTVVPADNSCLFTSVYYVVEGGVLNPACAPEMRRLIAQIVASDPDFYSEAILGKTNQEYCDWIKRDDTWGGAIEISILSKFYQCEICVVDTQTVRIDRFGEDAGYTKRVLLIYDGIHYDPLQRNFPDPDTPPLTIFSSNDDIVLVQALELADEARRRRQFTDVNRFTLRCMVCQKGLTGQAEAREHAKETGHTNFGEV", "procedure,_shortened": "as §1"}},
  "note": "Values without a mark were called inactive.",
  "data": [
    {"compound": "O=C(CCl)N[C@H]1CC[C@@H](CO)CC1", "values": [
      {"measurement": "log2 ratio of Biotin-Ahx-Ub-VS probe labelling", "setting": "USP9X", "result": -0.905},
      {"measurement": "log2 ratio of Biotin-Ahx-Ub-VS probe labelling", "setting": "UniProt O00487", "result": -0.163},
      {"measurement": "log2 ratio of Biotin-Ahx-Ub-VS probe labelling", "setting": "UniProt O00507", "result": -0.725},
      {"measurement": "log2 ratio of Biotin-Ahx-Ub-VS probe labelling", "setting": "UniProt P51784", "result": -0.788},
      {"measurement": "log2 ratio of Biotin-Ahx-Ub-VS probe labelling", "setting": "UniProt Q5T2D3", "result": -0.746},
      {"measurement": "log2 ratio of Biotin-Ahx-Ub-VS probe labelling", "setting": "UniProt Q8TE49", "result": "-1.32 (active)"},
      {"measurement": "log2 ratio of Biotin-Ahx-Ub-VS probe labelling", "setting": "UniProt Q9P2H5", "result": -0.775},
      {"measurement": "log2 ratio of Biotin-Ahx-Ub-VS probe labelling", "setting": "UniProt Q9UGI0", "result": -0.944},
      {"measurement": "log2 ratio of Biotin-Ahx-Ub-VS probe labelling", "setting": "YOD1", "result": -0.784}
    ]}
  ]
}
